The text below walks through data of PubChem BioAssay (EPA / NIEHS).

Activity calls are given as the source filed them. How the source made its calls: active means hit-call score of the fitted dose curve at least 0.9, where 1 is the maximum; inactive means score below 0.9.

A short description of the first test: CEETOX_H295R_OHPREG: CeeTox H295R High-throughput Steroidogenesis Assay for OH-Pregnenolone (OHPREG) (AID 2283434). Conditions: actives raise or lower the signal. In outline:
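Readout: HPLC-MS/MS of 17alpha-hydroxypregnenolone in medium after 48 h chemical exposure of H295R cells pretreated with forskolin. Values fitted bidirectionally relative to DMSO; chemicals reducing viability to 20–70% were retested after 10-fold dilution.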
`CC(C)OC(=O)Nc1ccccc1`: the outcome was inactive.

As for `C(=NC1CCCCC1)=NC1CCCCC1`, the compound was called inactive.

As for `O=C(Nc1ccc2[nH]ccc2c1)c1cc2cc(F)ccc2n1Cc1cccc(F)c1`, the AC50 is 1.11 µM (active).

As for `CCOP(=S)(OCC)SCSP(=S)(OCC)OCC`, the AC50 was 14.9 µM (active).

As for `CN(CCCC(=O)c1cccnc1)N=O`, the compound was classed as inactive.

As to `C=CC(=O)N(C)C`, the result was inactive.

In the case of `C1CCC(NC2CCCCC2)CC1`, the result was inactive.

With `Nc1ccc(-c2ccc(N)c(Cl)c2)cc1Cl`, the compound was classed as inactive.

As to `CCOP(=S)(OCC)SCCS(=O)(=O)CC`, the result was inactive.

As for `CCCCCCCCC(=O)NCc1ccc(O)c(OC)c1`, the compound was called inactive.

With `C[C@@H]1C[C@@H]([C@H](O)CC2CC(=O)NC(=O)C2)C(=O)[C@@H](C)C1`, the outcome was inactive.

A further test can be described thus: CEETOX_H295R_OHPROG: CeeTox H295R High-throughput Steroidogenesis Assay for OH-Progesterone (OHPROG) (AID 2283435).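 On AC50: human adrenal H295R cells primed 48 h with 10 µM forskolin; 17alpha-hydroxyprogesterone secreted into medium measured by HPLC-MS/MS.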 Particulars: actives raise or lower the signal. The method, boiled down: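 Human adrenocortical H295R cells, passage 10 or lower, were treated with chemical for 48 h after forskolin priming, and hormone output in the medium was quantified by LC-MS/MS.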
As to `CC(C)OC(=O)Nc1ccccc1`, the compound was classed as inactive.

Consider `C(=NC1CCCCC1)=NC1CCCCC1`, for which the result was inactive.

As to `O=C(Nc1ccc2[nH]ccc2c1)c1cc2cc(F)ccc2n1Cc1cccc(F)c1`, the concentration at half-maximal activity (AC50) is 0.124 µM (active).

For the compound `CCOP(=S)(OCC)SCSP(=S)(OCC)OCC`, the concentration at half-maximal activity (AC50) was 1.73 µM (active).

Turning to `CN(CCCC(=O)c1cccnc1)N=O`, the call was inactive.

For the compound `C=CC(=O)N(C)C`, the call was inactive.

With `C1CCC(NC2CCCCC2)CC1`, the result was inactive.

Turning to `Nc1ccc(-c2ccc(N)c(Cl)c2)cc1Cl`, the call was inactive.

`CCOP(=S)(OCC)SCCS(=O)(=O)CC`: the concentration at half-maximal activity (AC50) was 14.9 µM (active).

For the compound `CCCCCCCCC(=O)NCc1ccc(O)c(OC)c1`, the result was inactive.

Consider `C[C@@H]1C[C@@H]([C@H](O)CC2CC(=O)NC(=O)C2)C(=O)[C@@H](C)C1`, for which the compound was called inactive.

The next test in a line: CEETOX_H295R_CORTIC: CeeTox H295R High-throughput Steroidogenesis Assay for Corticosterone (CORTIC) (AID 2283437).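 Further: corticosterone secreted into medium quantified by mass spectrometry.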 Particulars: actives raise or lower the signal. The method, boiled down:
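Steps: seed H295R, adhere overnight; 10 uM forskolin 48 h; replace with chemical (0.1% DMSO) 48 h; extract medium with MTBE; quantify corticosterone by HPLC-MS/MS; score bidirectionally vs DMSO.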
As for `O=C(Nc1ccc2[nH]ccc2c1)c1cc2cc(F)ccc2n1Cc1cccc(F)c1`, the result was inactive.

In the case of `CCOP(=S)(OCC)SCSP(=S)(OCC)OCC`, the result was inactive.

Regarding `CN(CCCC(=O)c1cccnc1)N=O`, the result was inactive.

Turning to `C=CC(=O)N(C)C`, the compound was classed as inactive.

With `C1CCC(NC2CCCCC2)CC1`, the result was inactive.

On to `Nc1ccc(-c2ccc(N)c(Cl)c2)cc1Cl`, for which the compound was called inactive.

Regarding `CCOP(=S)(OCC)SCCS(=O)(=O)CC`, the call was inactive.

Take `CCCCCCCCC(=O)NCc1ccc(O)c(OC)c1`: the compound was classed as inactive.

The nature of a further test: CEETOX_H295R_CORTISOL: CeeTox H295R High-throughput Steroidogenesis Assay for Cortisol (AID 2283438).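 Further: cortisol secreted into medium quantified by LC-MS/MS.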 Particulars: actives raise or lower the signal. The method, boiled down:
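Steroidogenesis in H295R, per modified OECD 456: 48 h forskolin (10 uM), then 48 h exposure, 0.1% DMSO. Cortisol by extraction and tandem MS; viability by MTT (570/650 nm); cytotoxic chemicals diluted and re-tested.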
In the case of `O=C(Nc1ccc2[nH]ccc2c1)c1cc2cc(F)ccc2n1Cc1cccc(F)c1`, the AC50 is 4.26 µM (active).

Consider `CCOP(=S)(OCC)SCSP(=S)(OCC)OCC`, for which the compound was classed as inactive.

`CN(CCCC(=O)c1cccnc1)N=O`: the compound was called inactive.

`C=CC(=O)N(C)C`: the outcome was inactive.

Regarding `C1CCC(NC2CCCCC2)CC1`, the compound was classed as inactive.

Consider `Nc1ccc(-c2ccc(N)c(Cl)c2)cc1Cl`, for which the compound was called inactive.

For `CCOP(=S)(OCC)SCCS(=O)(=O)CC`, the compound was classed as inactive.

Consider `CCCCCCCCC(=O)NCc1ccc(O)c(OC)c1`, for which the compound was classed as inactive.

The next test can be described thus: CEETOX_H295R_DOC: CeeTox H295R High-throughput Steroidogenesis Assay for DOC (AID 2283439). Conditions: actives raise or lower the signal. The method, boiled down: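 H295R, fsk 10 uM ×48 h pre, cmpd ×48 h (0.1% DMSO). Media → MTBE extr. → LC-MS/MS, DOC. Bidirectional fit vs DMSO; MTT viability same wells, re-test diluted if <70%.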
As to `O=C(Nc1ccc2[nH]ccc2c1)c1cc2cc(F)ccc2n1Cc1cccc(F)c1`, the half-maximal activity concentration (AC50) was 0.522 µM (active).

As for `CCOP(=S)(OCC)SCSP(=S)(OCC)OCC`, the AC50 is 1.37 µM (active).

Consider `CN(CCCC(=O)c1cccnc1)N=O`, for which the call was inactive.

In the case of `C=CC(=O)N(C)C`, the compound was classed as inactive.

Take `C1CCC(NC2CCCCC2)CC1`: the outcome was inactive.

On to `Nc1ccc(-c2ccc(N)c(Cl)c2)cc1Cl`, for which the compound was classed as inactive.

Take `CCOP(=S)(OCC)SCCS(=O)(=O)CC`: the call was inactive.

Consider `CCCCCCCCC(=O)NCc1ccc(O)c(OC)c1`, for which the result was inactive.

As usually defined, the AC50 is the midpoint of the concentration-response curve, whichever way the signal moves.
